# Compound activity: PubChem, Johns Hopkins Ion Channel Center
# Rows were chosen to be rich in hits. Some 1.6% of all compounds tested hit in one or more screens of this group.
# KCNQ2 block: blocks the rat KCNQ2 potassium channel; CHO-K1 KCNQ2, FluxOR thallium flux, 20 min; stronger effect = lower value; B-score at 10 µM; actives 1.1% (n = 310,000); AID 2156;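 active = fluorescence ratio B-score at most minus 3 library SDs, with starting brightness B-score within 2 library SDs, cut at about -5.5 in these data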
# Target sequence (O88943 whole entry, looked up): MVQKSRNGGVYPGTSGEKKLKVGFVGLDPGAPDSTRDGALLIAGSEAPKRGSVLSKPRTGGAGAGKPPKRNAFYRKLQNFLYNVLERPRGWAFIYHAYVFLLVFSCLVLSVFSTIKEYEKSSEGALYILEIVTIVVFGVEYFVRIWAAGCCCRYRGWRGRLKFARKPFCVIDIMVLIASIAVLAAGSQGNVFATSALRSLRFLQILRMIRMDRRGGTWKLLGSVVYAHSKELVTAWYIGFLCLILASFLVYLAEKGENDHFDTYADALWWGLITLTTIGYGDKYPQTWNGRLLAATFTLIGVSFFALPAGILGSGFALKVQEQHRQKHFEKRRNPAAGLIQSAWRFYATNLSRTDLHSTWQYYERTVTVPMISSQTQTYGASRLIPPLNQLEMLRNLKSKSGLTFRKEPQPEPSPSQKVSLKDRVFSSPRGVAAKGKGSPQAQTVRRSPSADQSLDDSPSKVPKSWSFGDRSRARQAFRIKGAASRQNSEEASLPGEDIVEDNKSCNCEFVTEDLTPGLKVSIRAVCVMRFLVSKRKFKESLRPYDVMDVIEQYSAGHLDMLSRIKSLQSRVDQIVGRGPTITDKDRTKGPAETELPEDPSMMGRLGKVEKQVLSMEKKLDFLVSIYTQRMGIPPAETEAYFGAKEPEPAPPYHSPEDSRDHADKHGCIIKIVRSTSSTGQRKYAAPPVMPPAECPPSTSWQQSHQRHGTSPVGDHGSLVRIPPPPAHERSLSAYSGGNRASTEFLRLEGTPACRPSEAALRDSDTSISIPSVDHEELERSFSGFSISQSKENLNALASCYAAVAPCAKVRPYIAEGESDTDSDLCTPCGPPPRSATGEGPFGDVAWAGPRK
# KCNQ2 enhance: potentiators of rat KCNQ2 potassium channel; B-score at 10 µM; AID 2239; actives 0.54% (n = 310,000); CHO-K1 KCNQ2, FluxOR thallium flux fluorescence; stronger effect = higher value;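 active = fluorescence ratio B-score at least 3 SD of library B-scores, with initial fluorescence B-score within 3 of them, cut at about 5.3 in these data; same plate scores as AID 2156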;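 note: B-score of peak minus minimum over baseline fluorescence ratio after K+ and Tl+ stimulus; positive B-score means potentiation of KCNQ2 with more thallium influx and brighter signal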
# Kir21 confirm: confirmation of mouse Kir2.1 potassium channel inhibitors; shares compounds with KCNQ2 enhance; Kir2.1-expressing cells, FluxOR thallium flux fluorescence; stronger effect = lower value; Tl flux remaining, % of negative control (stronger effect = lower value), % at 10 µM; actives 41% (n = 2,300);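 active = Primary-screen hit whose thallium flux fell at least 3 control SD below untreated wells in both duplicates, with normal baseline fluorescence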;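 note: 0% = blank wells without stimulus and 100% = stimulated no-compound controls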
# HEK293 Tl flux: parental HEK293 activity in Kir2.1 inhibitor counter-screen; parental HEK293 cells, FluxOR thallium flux fluorescence; 0% = unstimulated blank wells; AID 2105; shares compounds with KCNQ2 enhance; FluxOR signal as % of negative control (100 = no effect), % at 10 µM; actives 19% (n = 2,300);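 active = dye signal at least 3 control SD above or below untreated wells in both duplicates, raw fluorescence within 3, either direction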;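 note: percent is based on the flux ratio of peak minus minimum fluorescence over baseline F0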
# CHO-K1 Tl ctr: parental CHO-K1 activity in KCNQ2 potentiator counter-screen; parental CHO-K1 cells, FluxOR thallium flux fluorescence; zero = vehicle mean+3SD, 100% = vehicle-minus-blank window; activity increase over 3SD of controls, % at 10 µM; shares compounds with KCNQ2 enhance; actives 43% (n = 1,200); AID 2282;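 active = signal rise of at least 3 SD above the untreated control mean, in both duplicate wells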;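 note: counter screen of KCNQ2 potentiator hits so any rise reflects channel-independent effects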
# KCNQ1 sel pot: tests whether KCNQ2 potentiators also act on human KCNQ1. CHO KCNQ1 stable, FluxOR thallium flux fluorescence; beyond 3SD, as % of vehicle-control signal. shares compounds with KCNQ2 enhance. actives 28% (n = 1,200). activation over 3SD threshold, % at 10 µM. AID 2283;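 active = fluorescence ratio rise of at least 3 SD of vehicle wells above their mean, in both replicate wells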;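 note: 0% = vehicle mean plus 3 SD and 100% = vehicle minus unstimulated blank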
# KCNQ2 pot confirm: rat KCNQ2 channel potentiator confirmation. shares compounds with KCNQ2 enhance. actives 68% (n = 1,200). CHO-KCNQ2 cells, FluxOR thallium flux fluorescence. potentiation, less the hit threshold, % at 10 µM;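 active = fluorescence ratio rising 3 SD or more over the vehicle control mean in both replicates, plus primary screen hit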;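 note: peak minus minimum thallium fluorescence divided by baseline after K/Tl stimulus; 0% = vehicle mean plus 3 SD and 100% = vehicle minus unstimulated blank difference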
# Kir21 spec: selectivity of KCNQ2 potentiators: effect on mouse Kir2.1 | AID 2345 | actives 2% (n = 1,200) | shares compounds with KCNQ2 enhance | activity over 3SD threshold, % at 10 µM | HEK293 Kir2.1, FluxOR thallium flux fluorescence;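 active = fluorescence ratio rise of at least 3 SD above the vehicle-control mean, seen in both replicates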;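 note: 0% = vehicle mean plus 3 SD and 100% = vehicle minus no-stimulus blank window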
# KCNQ2 W236L MoA: potentiates the retigabine-insensitive rat KCNQ2 W236L mutant channel; current increase over 3SD of negative controls (%), stronger effect = higher value, % at 25 µM; AID 2558; shares compounds with KCNQ2 enhance; CHO KCNQ2-W236L, automated patch clamp current; actives 10% (n = 940);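 active = current increase at least 3 SD of the untreated controls above them in both duplicate recordings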
# * = called active by the depositor; i = inactive; · = no result given.
SMILES,KCNQ2 block,KCNQ2 enhance,Kir21 confirm,HEK293 Tl flux,others
CCCN(CC(=O)Nc1ccccc1C)C(=O)c1ccc(N2CCCCCC2)c([N+](=O)[O-])c1,i,·,·,·,
O=C(CNC(=O)C(c1ccccc1)c1ccccc1)N/N=C\c1ccc(C(=O)O)cc1,i,·,·,·,
CC(=O)SCC(=O)N=c1sc2cc(F)ccc2n1C,i,5.9*,i,i,CHO-K1 Tl ctr=-16;KCNQ1 sel pot=-5;KCNQ2 pot confirm=5.6*;Kir21 spec=-35;KCNQ2 W236L MoA=i
COc1ccc(-n2cccc2C=O)cc1,i,0.01,·,·,
COc1ccc(-c2c(C(F)(F)F)[nH]n3c(=O)cc(-c4ccccc4)nc23)cc1,i,15*,i,225%*,CHO-K1 Tl ctr=-18;KCNQ1 sel pot=66*;KCNQ2 pot confirm=49*;Kir21 spec=-31;KCNQ2 W236L MoA=i
CCCCCc1ccc(CC(=O)Nn2c(C)nc3ccccc3c2=O)cc1,i,15*,i,i,CHO-K1 Tl ctr=10*;KCNQ1 sel pot=-8;KCNQ2 pot confirm=93*;Kir21 spec=-40;KCNQ2 W236L MoA=i
CCN(CC)CCCNC(=O)C1CCC(CNS(=O)(=O)c2ccc(Cl)cc2)CC1 (stereo unspecified),i,·,·,·,
Cc1ccc(Cl)c(OCC(=O)NCC(c2cccs2)N2CCOCC2)c1 (stereo unspecified),i,·,64%*,i,
CC[C@@H](C)[C@H](NC(=O)OC(C)(C)C)c1nnc(S(=O)(=O)Cc2cc(C)ccc2C)o1,i,·,i,i,
COc1cccc(NC(=O)CSc2nnc3ccc(-c4ccncc4)nn23)c1,i,0.68,·,·,
CC(C)NC(=O)c1ccc(N(Cc2ccccc2)S(C)(=O)=O)cc1,i,2.1,·,·,
CCCOP(=O)(OCCC)C(Nc1ccc(C(=O)O)cc1)c1ccccc1 (stereo unspecified),i,0.14,·,·,
O=C(Cc1cccc(C(F)(F)F)c1)Nc1ccccc1,i,9*,i,i,CHO-K1 Tl ctr=35*;KCNQ1 sel pot=59*;KCNQ2 pot confirm=13*;Kir21 spec=-35;KCNQ2 W236L MoA=i
COc1ccccc1-c1c(C)oc2cc(OC(=O)c3ccco3)ccc2c1=O,i,0.01,70%*,i,
CC(C)C[C@H](NC(=O)NC1CCCc2ccccc21)C(=O)O (stereo partly specified),i,·,·,·,
C/C(=C/c1ccccc1)C(=O)N1CCN(c2ccccc2F)CC1,i,·,·,·,
O=C1c2ccccc2C(=O)N1CC1c2ccccc2CCN1C(=O)CN1CCOCC1 (stereo unspecified),i,·,·,·,
CCOC(=O)C1=C(C)NC(SCC(=O)OC)=C(C#N)C1c1ccc(C(=O)OC)cc1 (stereo unspecified),i,·,·,·,
CCOC(=O)C(NS(=O)(=O)c1ccc(Br)cc1)C(C)C (stereo unspecified),i,0.59,42%*,i,
Cc1ccc(NC(=O)CN2CCCC2)cc1Br,i,·,·,·,
COc1ccc(-n2cc(CNCCc3cscn3)c(-c3ccccc3Cl)n2)cc1,i,·,·,·,
CC(=O)Nc1ccc2c3c(cccc13)CC2,i,1.4,·,·,
O=C1c2ccccc2C(O)N1Cc1ccco1 (stereo unspecified),i,2.2,·,·,
O=[N+]([O-])c1cc2c(cc1/C=N/NS(=O)(=O)c1ccc(Br)cc1)OCO2,i,·,·,·,
CCn1c(CC(=O)Nc2ccccc2)nnc1SCC(=O)Nc1ccccc1C(=O)OC,i,0.48,·,·,
SMILES,KCNQ2 block,KCNQ2 enhance,Kir21 confirm,HEK293 Tl flux,others
CC(NC(=O)c1ccc(Br)cc1)c1ccc2c(c1)CCCC2 (stereo unspecified),i,7.6*,i,i,CHO-K1 Tl ctr=43*;KCNQ1 sel pot=-2;KCNQ2 pot confirm=40*;Kir21 spec=-29;KCNQ2 W236L MoA=i
CC(C)CCN1C(=O)c2ccc(C(=O)Nc3ccccn3)cc2C1=O,i,·,·,·,
CCOC(CCNC(=O)c1cc(-c2cccs2)nc2ccccc12)OCC,i,·,·,·,
CC1CCc2c(nc3ncnn3c2N2CCN(c3ccccc3)CC2)C1 (stereo unspecified),i,1.3,·,·,
COc1ccc2nc(N=NC3=C(O)CC(C)(C)CC3=O)sc2c1,i,0.64,·,·,
NC(=O)CC(NC(=O)Cc1ccc(Br)cc1)c1ccc(N2CCc3ccccc3C2)c([N+](=O)[O-])c1 (stereo unspecified),i,4.1,·,·,
C[C@@H](O)C1NC(=O)[C@H](CCCCN)NC(=O)c2cc([N+](=O)[O-])cc(I)c2NCCC[C@@H](C(N)=O)NC1=O (stereo partly specified),i,1.3,·,·,
COc1ccc(CCNC(=S)Nc2cccc3ccccc23)cc1,i,·,·,·,
C=CCN(CC=C)C(=S)NC(=O)c1ccc(-c2ccccc2)cc1,i,7.3*,i,420%*,CHO-K1 Tl ctr=-3;KCNQ1 sel pot=22*;KCNQ2 pot confirm=89*;Kir21 spec=-4;KCNQ2 W236L MoA=i
CC(=O)c1ccccc1C(=O)N1CCC(n2nccc2NC(=O)C2CC2)CC1,i,·,·,·,
O=C(Cc1ccccc1)Nc1ccccc1N1CCCC1,i,13*,·,·,CHO-K1 Tl ctr=-15;KCNQ1 sel pot=-10;KCNQ2 pot confirm=54*;Kir21 spec=-81;KCNQ2 W236L MoA=i
C/C(=N/O)c1ccc(Oc2cnccn2)cc1,i,0.01,·,·,
COc1cccc(CN2CCNC(=O)C2CC(=O)NCC2CCOCC2)c1 (stereo unspecified),i,·,·,·,
CSc1ccc(CN(C)C(C)C(=O)NCc2ccccc2)cc1 (stereo unspecified),i,·,34%*,i,
CC(C)(C)c1ccc(OCCC(=O)OCC(=O)Nc2ccc(N3CCOCC3)cc2)cc1,i,5.5*,i,i,CHO-K1 Tl ctr=15*;KCNQ1 sel pot=-11;KCNQ2 pot confirm=-12;Kir21 spec=-38;KCNQ2 W236L MoA=i
COc1ccc(CNCC(O)(c2ccccc2)c2ccc(Cl)cc2)cc1 (stereo unspecified),-5.6*,-5.6,62%*,i,
CCc1ccc(NC(=O)c2ccc(NC3=NC4CS(=O)(=O)CC4S3)cc2)cc1 (stereo unspecified),i,·,·,·,
Cc1ccc(N(C(=O)Nc2ccccc2)C2=NCCC2)cc1,i,·,·,·,
O=C(CN1CCc2ccccc2C1)Nc1cccc(S(=O)(=O)N2CCCC2)c1,i,0.04,·,·,
O=C(COc1ccccc1)N=C1SC2CS(=O)(=O)CC2N1c1ccc(F)cc1 (stereo unspecified),i,0.44,·,·,
CSCc1ccc(C(=O)N2CCCC(Nc3ccc(F)cc3)C2)o1 (stereo unspecified),i,·,50%*,i,
C=CCOc1c(Br)cc(CNc2ccc(NC(=O)CCC)cc2)cc1OCC,i,18*,i,i,CHO-K1 Tl ctr=-13;KCNQ1 sel pot=80*;KCNQ2 pot confirm=32*;Kir21 spec=-33;KCNQ2 W236L MoA=i
Cc1ccc(-c2nc(SC(C)C(=O)c3c(N)n(C)c(=O)n(C)c3=O)n[nH]2)cc1 (stereo unspecified),i,0.03,·,·,
O=C(c1cccc(N2CCCC2=O)c1)N1CCN(c2cccc(Cl)c2)CC1,i,0.06,·,·,
COc1cccc(-c2cc(C(=O)N3CCN(c4ncccn4)CC3)c3ccccc3n2)c1,i,·,·,·,
